Measured values published in PubChem BioAssay (NCI).
Compounds without any hit were thinned out: in the full panel of roughly 83,000, 20% have a hit.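 Cells were grown in 96-well plates and exposed to the test compound at a single concentration for 48 hours; results are reported as percent growth, with values below 10 considered active.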 Activity calls are given as the source filed them.

What was measured:
Assay in all cases: NCI-60 one-dose screen, 48 h (100 = growth as untreated, 0 = no growth, -100 = all killed)
Conditions in all cases: 10 µM unless noted
HCT-15 colon = system: HCT-15 colon
HT29 colon = system: HT29 colon
SNB-75 CNS = system: SNB-75 CNS
SNB-19 CNS = system: SNB-19 CNS
U251 CNS = system: U251 CNS
PC-3 prostate = system: PC-3 prostate
SK-MEL-5 melanoma = system: SK-MEL-5 melanoma
UACC-62 melanoma = system: UACC-62 melanoma
LOX IMVI melanoma = system: LOX IMVI melanoma
SK-MEL-28 melanoma = system: SK-MEL-28 melanoma
SK-MEL-2 melanoma = system: SK-MEL-2 melanoma
EKVX NSCLC = system: EKVX NSCLC
SN12C renal = system: SN12C renal
UO-31 renal = system: UO-31 renal
TK-10 renal = system: TK-10 renal
ACHN renal = system: ACHN renal
CAKI-1 renal = system: CAKI-1 renal
CCRF-CEM leukemia = system: CCRF-CEM leukemia
MOLT-4 leukemia = system: MOLT-4 leukemia
A498 renal = system: A498 renal

Measured: growth

Cc1ccc(/C=C(/C#N)n2nnc3cccc(F)c32)cc1
inactive: SNB-19 CNS 16.2% | U251 CNS 13.9% | PC-3 prostate 20.8% | UACC-62 melanoma 13.2% | SK-MEL-28 melanoma 52.4% | SK-MEL-2 melanoma 14.6% | EKVX NSCLC 37.6% | SN12C renal 12.7% | UO-31 renal 15.6% | TK-10 renal 25.5% | ACHN renal 18.5% | CAKI-1 renal 20.1%
active: HCT-15 colon 5.46% | HT29 colon 9.94% | SNB-75 CNS -35.7% | SK-MEL-5 melanoma -55.2% | LOX IMVI melanoma -14.7% | CCRF-CEM leukemia 4.82% | MOLT-4 leukemia 5.52%

C=C(C)[C@@H]1CC[C@]2(C(=O)N[C@H](CO)Cc3ccccc3)CC[C@]3(C)[C@H](CC[C@@H]4[C@@]5(C)CCCNC(C)(C)[C@@H]5CC[C@]43C)[C@@H]12
active: HCT-15 colon -82.3% | HT29 colon -86.1% | SNB-75 CNS -95.1% | SNB-19 CNS -88% | U251 CNS -89.7% | PC-3 prostate -84.9% | SK-MEL-5 melanoma -95.5% | UACC-62 melanoma -85.6% | LOX IMVI melanoma -86.2% | SK-MEL-28 melanoma -92.3% | EKVX NSCLC -84.1% | SN12C renal -83.3% | UO-31 renal -92.6% | TK-10 renal -94.7% | ACHN renal -95.9% | CAKI-1 renal -93.5% | A498 renal -97.9% | CCRF-CEM leukemia -46.7% | MOLT-4 leukemia -62.6%

C=C1C(=O)O[C@H]2[C@H]1CC/C(COC(=O)NCCc1c[nH]c3ccc(OC)cc13)=C\CC[C@@]1(C)O[C@@H]21
inactive: SNB-75 CNS 55.5% | SNB-19 CNS 51.6% | U251 CNS 35.5% | PC-3 prostate 54.7% | SK-MEL-5 melanoma 64.7% | UACC-62 melanoma 21.6% | SK-MEL-2 melanoma 62.1% | EKVX NSCLC 19.8%
active: HCT-15 colon -54.7% | HT29 colon -15.2% | LOX IMVI melanoma -22.4% | SK-MEL-28 melanoma -10.8% | UO-31 renal -99.3% | TK-10 renal -13.1% | ACHN renal -59% | CAKI-1 renal -66.2% | CCRF-CEM leukemia -6.35% | MOLT-4 leukemia 3.53%

COc1cc2c(c(O)c1Cl)C(=O)c1c(O)cc(C[C@H](C)O)cc1[C@H]2[C@H]1c2cc(C[C@H](C)O)cc(O)c2C(=O)c2c1cc(OC)c(Cl)c2O
inactive: SNB-19 CNS 18% | PC-3 prostate 16.7% | SK-MEL-28 melanoma 38.2% | EKVX NSCLC 13.5% | TK-10 renal 31.8% | CCRF-CEM leukemia 18.6% | MOLT-4 leukemia 14.9%
active: HCT-15 colon 8.82% | HT29 colon 9.65% | SNB-75 CNS -3.83% | U251 CNS 8.26% | SK-MEL-5 melanoma -65.7% | UACC-62 melanoma 0.814% | LOX IMVI melanoma 7.32% | SK-MEL-2 melanoma -31.6% | UO-31 renal 2.84% | ACHN renal -5.77% | CAKI-1 renal 8.67%

O=[N+]([O-])CC(c1ccccc1F)c1c[nH]c2ccccc12 (configuration not stated)
inactive: HCT-15 colon 39.3% | HT29 colon 23.6% | SNB-75 CNS 54.9% | SNB-19 CNS 80.5% | U251 CNS 65.6% | PC-3 prostate 87.5% | SK-MEL-5 melanoma 81.5% | UACC-62 melanoma 53.4% | LOX IMVI melanoma 61% | SK-MEL-28 melanoma 78.2% | EKVX NSCLC 79.4% | SN12C renal 88.6% | UO-31 renal 71.9% | TK-10 renal 96.8% | ACHN renal 94.7% | CAKI-1 renal 59.2% | CCRF-CEM leukemia 69.7% | MOLT-4 leukemia 59%

CCCCOc1ccc(/C=N/Nc2cc(C)nc3ccc(Br)cc23)cc1
active: HCT-15 colon -66% | HT29 colon -19.4% | U251 CNS -53.5% | LOX IMVI melanoma -96.9% | UO-31 renal -71.1% | CCRF-CEM leukemia 2.46% | MOLT-4 leukemia -26%
inactive: SNB-75 CNS 107% | SNB-19 CNS 50.7% | PC-3 prostate 53.3% | SK-MEL-5 melanoma 84.3% | UACC-62 melanoma 87.3% | SK-MEL-28 melanoma 59.5% | SK-MEL-2 melanoma 106% | EKVX NSCLC 69.9% | TK-10 renal 76.2% | ACHN renal 19.9% | CAKI-1 renal 71.3%

Oc1ccc(C(c2ccc(O)cc2)c2ccc(Br)cn2)cc1
active: SNB-75 CNS -10.3% | PC-3 prostate -17.1% | LOX IMVI melanoma -12.2% | EKVX NSCLC -37.1% | TK-10 renal 4.53%
inactive: HCT-15 colon 15.6% | HT29 colon 70.5% | SNB-19 CNS 66.9% | U251 CNS 86.9% | SK-MEL-5 melanoma 85.5% | UACC-62 melanoma 38.9% | SK-MEL-28 melanoma 109% | SK-MEL-2 melanoma 31.6% | UO-31 renal 53% | ACHN renal 21% | CAKI-1 renal 79.5% | CCRF-CEM leukemia 111% | MOLT-4 leukemia 101%

CC(C)=CCC[C@](C)(O)[C@H]1CC[C@]2(C)[C@@H]1CC[C@@H]1[C@@]3(C)C/C(=C/c4ccccc4)C(=O)C(C)(C)[C@@H]3CC[C@]12C
inactive: HCT-15 colon 93.6% | HT29 colon 99.9% | SNB-75 CNS 67.2% | SNB-19 CNS 88% | U251 CNS 85.8% | PC-3 prostate 79.6% | SK-MEL-5 melanoma 98.7% | UACC-62 melanoma 88.2% | LOX IMVI melanoma 93.4% | SK-MEL-28 melanoma 104% | SK-MEL-2 melanoma 98.3% | EKVX NSCLC 96.4% | UO-31 renal 66.7% | TK-10 renal 63.8% | ACHN renal 96.3% | CAKI-1 renal 53.7% | A498 renal 85.6% | CCRF-CEM leukemia 87.8%

COc1ccc2[nH]c(=O)c(CN3CCN(c4nccc(-c5ccc(Cl)cc5)n4)CC3)cc2c1
inactive: HCT-15 colon 91.8% | HT29 colon 78.2% | SNB-75 CNS 99.9% | SNB-19 CNS 78.8% | U251 CNS 81.2% | PC-3 prostate 73.6% | SK-MEL-5 melanoma 94.6% | UACC-62 melanoma 94.4% | LOX IMVI melanoma 99.6% | SK-MEL-28 melanoma 95.8% | SK-MEL-2 melanoma 93.1% | EKVX NSCLC 96.4% | UO-31 renal 80.7% | TK-10 renal 104% | ACHN renal 81.9% | CAKI-1 renal 86.7% | CCRF-CEM leukemia 85.1% | MOLT-4 leukemia 75.5%

COc1cccc2c1c1nc3cc(C)c(C)cc3nc1n2CCN(C)C
inactive: HCT-15 colon 13.1% | HT29 colon 11% | SNB-75 CNS 34% | SNB-19 CNS 25.4% | U251 CNS 25.9% | PC-3 prostate 18.3% | SK-MEL-5 melanoma 10.7% | UACC-62 melanoma 14.6% | SK-MEL-28 melanoma 36% | SK-MEL-2 melanoma 11% | EKVX NSCLC 25.7% | TK-10 renal 52.1% | CCRF-CEM leukemia 27.6% | MOLT-4 leukemia 10.5%
active: LOX IMVI melanoma 1.15% | UO-31 renal 6.86% | ACHN renal -12.3% | CAKI-1 renal 9.75%

[O-][n+]1c(Cl)cc(Cl)c2ccccc21
inactive: HCT-15 colon 99.8% | HT29 colon 122% | SNB-75 CNS 101% | SNB-19 CNS 102% | U251 CNS 92.9% | PC-3 prostate 81.2% | SK-MEL-5 melanoma 109% | UACC-62 melanoma 98.9% | LOX IMVI melanoma 97.4% | SK-MEL-28 melanoma 104% | EKVX NSCLC 76.9% | SN12C renal 101% | UO-31 renal 78.5% | TK-10 renal 125% | ACHN renal 99.5% | CAKI-1 renal 92.6% | A498 renal 73.2% | CCRF-CEM leukemia 87.5% | MOLT-4 leukemia 88.7%

Cc1ccc(S(=O)(=O)Nn2c3c(cc(-c4nc5ccccc5s4)c2=O)CCCCCC3)cc1
inactive: HCT-15 colon 97% | HT29 colon 112% | SNB-75 CNS 91.9% | SNB-19 CNS 99.2% | U251 CNS 99.9% | PC-3 prostate 99.7% | SK-MEL-5 melanoma 96.2% | UACC-62 melanoma 84.4% | LOX IMVI melanoma 95.9% | SK-MEL-28 melanoma 110% | SK-MEL-2 melanoma 99.2% | EKVX NSCLC 92.5% | UO-31 renal 78.9% | TK-10 renal 111% | ACHN renal 97.5% | CAKI-1 renal 86.6% | CCRF-CEM leukemia 105% | MOLT-4 leukemia 100%

COc1cccc(C(=O)NNc2nc(Cl)nc(N3CCN(C(c4ccccc4)c4ccccc4)CC3)n2)c1
active: LOX IMVI melanoma 2.99% | CCRF-CEM leukemia -5.32% | MOLT-4 leukemia 4.48%
inactive: HCT-15 colon 13.3% | HT29 colon 20.3% | SNB-75 CNS 89.3% | SNB-19 CNS 77.4% | U251 CNS 100% | PC-3 prostate 34.3% | SK-MEL-5 melanoma 91.2% | UACC-62 melanoma 76.5% | SK-MEL-28 melanoma 89.1% | SK-MEL-2 melanoma 79.1% | EKVX NSCLC 89.6% | UO-31 renal 93.4% | TK-10 renal 97.8% | ACHN renal 54.6% | CAKI-1 renal 68.7%

N=C1C(c2nc3ccccc3s2)=C(O)CN1c1cc(Cl)cc(Cl)c1
inactive: HCT-15 colon 38.6% | HT29 colon 82.6% | SNB-75 CNS 128% | SNB-19 CNS 95.2% | U251 CNS 64.7% | PC-3 prostate 26.1% | SK-MEL-5 melanoma 88.9% | UACC-62 melanoma 78.1% | LOX IMVI melanoma 67% | SK-MEL-28 melanoma 120% | SK-MEL-2 melanoma 105% | EKVX NSCLC 82.4% | UO-31 renal 60.2% | TK-10 renal 115% | ACHN renal 73.4% | CAKI-1 renal 78% | A498 renal 98.5% | MOLT-4 leukemia 29.4%

O=C(Cn1c[n+](CC(=O)c2ccc(-c3ccccc3)cc2)c2ccccc21)Nc1cccc2cccnc12
active: HT29 colon 7.47% | SNB-75 CNS -6.7% | SNB-19 CNS 7.73% | SK-MEL-5 melanoma -35.1% | UACC-62 melanoma -32.3% | LOX IMVI melanoma -45.5%
inactive: HCT-15 colon 95.9% | U251 CNS 20.6% | PC-3 prostate 12.9% | SK-MEL-28 melanoma 21.2% | SK-MEL-2 melanoma 19.4% | EKVX NSCLC 47.6% | SN12C renal 14.9% | UO-31 renal 67.9% | TK-10 renal 88.5% | ACHN renal 90.1% | CAKI-1 renal 44.8% | CCRF-CEM leukemia 10.5% | MOLT-4 leukemia 11.4%

O=[N+]([O-])c1ccc(N=Nc2cc(S(=O)(=O)O)c3cccc(S(=O)(=O)O)c3c2O)cc1
inactive: HCT-15 colon 118% | HT29 colon 111% | SNB-75 CNS 104% | SNB-19 CNS 112% | U251 CNS 104% | PC-3 prostate 98.5% | SK-MEL-5 melanoma 104% | UACC-62 melanoma 108% | LOX IMVI melanoma 106% | SK-MEL-28 melanoma 117% | SK-MEL-2 melanoma 106% | EKVX NSCLC 82.7% | UO-31 renal 66.1% | TK-10 renal 127% | ACHN renal 107% | CAKI-1 renal 57.4% | A498 renal 124% | CCRF-CEM leukemia 119%
